Records with an inconclusive call do not appear. The source made the active and inactive calls. Calls come from the whole dose curve; as a rule, active = well fitted inhibition curve with a large enough effect; inconclusive = small, poorly fitted or top-dose-only effect; inactive = flat fitted curve, though single readings scatter.
Assays:
[1] = tested on: CRL-7250; test: Cytotoxic Profiling of Annotated Libraries Using Quantitative High-Throughput Screening (AID 1296008); settings: Five cell lines viability, CellTiter-Glo ATP luminescence, 48-72 h; max response: stronger effect = lower value; for max response: % is set by controls: 0 for no effect and ±100 for the full control effect
Outline: (§1)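 Cells exposed to compounds for 48 or 72 hr at 37 degrees Celsius. Viability read as ATP-coupled luminescence with CellTiter-Glo after 10 min at room temperature.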

[2] = tested on: HEK293; test: as above; settings: Five cell lines viability, CellTiter-Glo ATP luminescence, 48-72 h; max response: stronger effect = lower value
Outline: as §1

[3] = tested on: HaCat; test: as above; settings: Five cell lines viability, CellTiter-Glo ATP luminescence, 48-72 h; max response: stronger effect = lower value
Outline: as §1

[4] = tested on: KB-3-1; test: as above; settings: Five cell lines viability, CellTiter-Glo ATP luminescence, 48-72 h; max response: stronger effect = lower value
Outline: as §1

[5] = tested on: NIH3T3; test: as above; settings: Five cell lines viability, CellTiter-Glo ATP luminescence, 48-72 h; max response: stronger effect = lower value
Outline: as §1

[6] = tested on: HEK293T; test: qHTS assay to identify novel small-molecules to repurpose for Merkel cell carcinoma treatment (AID 1296009); settings: MCC and control cell lines, CellTiter-Glo viability, 72 h; series mostly up to 44.8 µM
Outline: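 Cells were treated for 72 hr at 37 degree celsius with compounds in 8- or 11-point dose response. Viability was read by CellTiter-Glo luminescence, normalized to no-cell (cytotoxicity) and DMSO controls.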
Note: nearly all actives have a fitted effect of over 60% in size.

CC(CO[C@@H]1O[C@H](COC(=O)/C=C/c2ccc(O)c(O)c2)[C@@H](O)[C@H](O)[C@H]1O)C1(O)COC(=O)C1 (some centres undefined)
inactive: max response [1] -2.89% | outcome [2] | max response [3] 3.48% | max response [4] -4.71% | max response [5] -5.15% | Potency [6]

CC(/C=C/[C@]1(O)[C@@]2(C)CO[C@@]1(C)C[C@@H](O)C2)=C\C(=O)O[C@@H]1O[C@H](CO)[C@@H](O)[C@H](O)[C@H]1O
inactive: outcome [1] | outcome [2] | max response [3] -14.2% | outcome [4] | outcome [5] | Potency [6]

COc1cc(/C=C/C(=O)O[C@H]2[C@H](O)[C@@H](CO)O[C@@]2(CO)O[C@H]2O[C@H](COC(=O)c3ccc(O)cc3)[C@@H](O)[C@H](O)[C@H]2O)cc(OC)c1OC
inactive: outcome [1] | outcome [2] | max response [3] 4.76% | max response [4] 3.54% | outcome [5] | Potency [6]

COCC(=O)N1CCc2cc(-c3csc(NC(=O)c4cc(OC)cc(OC)c4)n3)ccc21
inactive: outcome [1] | outcome [2] | max response [3] -4% | outcome [4] | outcome [5] | Potency [6]

CC1=CC(=O)OC(C)(CC(C)(O)C(=O)O)C1 (centres undefined)
inactive: max response [1] -4.45% | outcome [2] | max response [3] -5.61% | max response [4] 6.61% | max response [5] 0.862% | Potency [6]

CC1(C)CCCC2(C)C1C(O)C=C(CO)C2(O)C(=O)O (centres undefined)
inactive: max response [1] 3.48% | outcome [2] | max response [3] -13.1% | max response [4] 3.33% | max response [5] 3.08% | Potency [6]

CC1=CCC2C(C)(CO)CCCC2(C)C1CC12OC1C(O)C(CO)=CC2O (centres undefined)
inactive: max response [1] 4.27% | outcome [2] | max response [3] -8.88% | outcome [4] | outcome [5] | Potency [6]

CC(=O)OC1C(O)CC(O[C@@H]2O[C@H](CO)[C@@H](O)[C@H](O)[C@H]2O)C2CCC3C(=O)OC(c4ccoc4)CC3(C)C21 (some centres undefined)
inactive: max response [1] -4.25% | outcome [2] | max response [3] -6.02% | max response [4] 0.494% | outcome [5] | Potency [6]

CCN(c1cc(C#CCN2CCOCC2)cc(C(=O)NCc2c(C)cc(C)[nH]c2=O)c1C)C1CCC(N(C)CCOC)CC1 (centres undefined)
inactive: outcome [1] | outcome [2] | max response [3] -3.84% | outcome [4] | outcome [5] | Potency [6]

C=CC(C)(O)CO[C@@H]1O[C@H](CO)[C@@H](O)[C@H](O)[C@H]1O (some centres undefined)
inactive: max response [1] -1.51% | outcome [2] | max response [3] -30.3% | max response [4] 1.27% | max response [5] -4.31% | Potency [6]

C=C1C(O[C@@H]2O[C@H](CO)[C@@H](O)[C@H](O)[C@@H]2O)CC2C(C)(C)C(O)CCC2(C)C1CC/C(C)=C\CO (some centres undefined)
inactive: max response [1] -10.8% | outcome [2] | max response [3] -5.23% | outcome [4] | max response [5] -3.89% | Potency [6]

C=C(C(=O)OC)C1CCC2(C)C(O[C@@H]3O[C@H](CO)[C@@H](O)[C@H](O)[C@H]3O)CC(=O)C(C)C2C1O (some centres undefined)
inactive: max response [1] 1.28% | outcome [2] | max response [3] -1.72% | outcome [4] | outcome [5] | Potency [6]

CC(/C=C/C1(O)C2(C)COC1(C)CC(=O)C2)O[C@@H]1O[C@H](CO)[C@@H](O)[C@H](O)[C@H]1O (some centres undefined)
inactive: max response [1] -2.92% | outcome [2] | max response [3] 3.45% | outcome [4] | max response [5] 3.43% | Potency [6]

CC1CCC2C(C)(C)C(O)CCC2(C)C12Cc1c(O)cc3c(c1O2)CN=C3N (centres undefined)
inactive: max response [1] -3.95% | outcome [2] | max response [3] 3.03% | max response [4] 2.69% | outcome [5] | Potency [6]

C[C@@H]1O[C@@H](O[C@H]2[C@H](O[C@H]3CO[C@@H](O[C@H]4CC[C@@]5(C)C(CC[C@]6(C)C5CC[C@]57OC[C@@]8(CC[C@](C)(CO)CC85)[C@H](O)C[C@]76C)C4(C)C)[C@H](O[C@@H]4O[C@H](CO)[C@@H](O)[C@H](O)[C@H]4O)[C@H]3O)O[C@H](CO)[C@@H](O)[C@@H]2O)[C@H](O)[C@H](O)[C@H]1O (some centres undefined)
inactive: max response [1] -17.3% | outcome [2] | max response [3] -3.02% | max response [4] 5.69% | max response [5] 2.44% | outcome [6] inactive [at 9.27 µM]

CC(C)(C)NCC(O)COc1cccc2c1CCCC2=O (centres undefined)
inactive: outcome [1] | outcome [2] | max response [3] -7.74% | outcome [4] | outcome [5] | Potency [6]

COc1c2c(c(C)c3c1C(=O)OC3)O[C@@]1(C)C[C@@H](O)[C@]34O[C@](OC)(CC[C@]3(C)[C@H]1C2)OC4(C)C
inactive: outcome [1] | outcome [2] | max response [3] -1.6% | outcome [4] | max response [5] 2.2% | Potency [6]

OCC1OC(Oc2cc(O)c3c(c2)OC(c2ccc(O)cc2)C(O)C3)C(O)C1O (centres undefined)
inactive: max response [1] -1.28% | outcome [2] | max response [3] -8.75% | max response [4] 9.04% | max response [5] 2.06% | Potency [6]

CC(C)(C)NCc1cc(Nc2ccnc3cc(Cl)ccc23)c2c(c1O)CCCC2
inactive: max response [1] 1.77% | outcome [2] | max response [3] -6.14% | max response [4] 7.98% | outcome [5] | outcome [6] inactive [at 0.588 µM]

COc1ccccc1CC(C(=O)O)N(C)C(=O)c1ccccc1 (centres undefined)
inactive: max response [1] 0.437% | outcome [2] | max response [3] 1.79% | max response [4] 2.61% | max response [5] -9.18% | Potency [6]

NC(=O)c1ccc(OCC2NC(=O)C3CCCN3C2=O)cc1 (centres undefined)
inactive: max response [1] -2.01% | outcome [2] | max response [3] -3.74% | max response [4] 6.37% | outcome [5] | Potency [6]

COCCN(C)Cc1ccc2nc3sc(C(=O)N(C)C4CCCCC4)cn3c2c1
inactive: outcome [1] | outcome [2] | max response [3] -3.7% | outcome [4] | max response [5] -0.706% | Potency [6]

O=C(/C=C/c1ccc(O)cc1)O[C@H]1[C@@H]2C=CO[C@@H](O[C@@H]3O[C@H](CO)[C@@H](O)[C@H](O)[C@H]3O)[C@@H]2[C@@]2(CO)O[C@@H]12
inactive: max response [1] -3.08% | outcome [2] | max response [3] 1.73% | outcome [4] | max response [5] 0.736% | Potency [6]

CC1CCC2C(C)(C)C(O)CCC2(C)C12Cc1c(O)cc3c(c1O2)CN(C(CCC(N)=O)C(=O)O)C3=O (centres undefined)
inactive: max response [1] 0.113% | outcome [2] | max response [3] 2.99% | max response [4] 5.86% | max response [5] -0.736% | Potency [6]

C=CCc1ccc(O[C@@H]2O[C@H](CO[C@@H]3O[C@@H](C)[C@H](O)[C@@H](O)[C@H]3O)[C@@H](O)[C@H](O)[C@H]2O)cc1
inactive: max response [1] -0.302% | outcome [2] | max response [3] 4.55% | max response [4] 2.9% | outcome [5] | Potency [6]

COc1cc(C(=O)OC[C@H]2O[C@H](O[C@@]3(CO)O[C@@H](CO)[C@H](O)[C@H]3O)[C@H](O)[C@@H](O)[C@@H]2O)ccc1O
inactive: max response [1] -10.5% | outcome [2] | max response [3] 2.76% | max response [4] 4.87% | max response [5] 0.778% | Potency [6]

CCn1cc(C2=NOC(C(=O)Nc3c(C)n(C)n(-c4ccccc4)c3=O)C2)c(C)n1 (centres undefined)
inactive: max response [1] 1.73% | outcome [2] | max response [3] -4.53% | outcome [4] | max response [5] 2.09% | Potency [6]

CC(=O)O[C@H]1CC[C@@]2(CI)C(=CC[C@@H]3[C@@H]2CC[C@]2(C)[C@@H]([C@H](C)CCCC(C)C)CC[C@@H]32)C1
inactive: max response [1] -3.01% | outcome [2] | max response [3] 4.89% | outcome [4] | outcome [5] | outcome [6] inactive [at 9.27 µM]

C=C1CC[C@@H]2[C@](C)(CC[C@H](O)[C@@]2(C)CCC=C(C)C)[C@@H]1Cc1c[nH]c2ccccc12
inactive: max response [1] -8.3% | outcome [2] | max response [3] -2.84% | max response [4] 1.09% | outcome [5] | Potency [6]

C=CC(C)(O)CC/C=C(\C)C(=O)OCC1OC(OC2CCC3(C)C(CCC4(C)C3CC=C3C5CC(C)(C)C(O)CC5(C(=O)O)CCC34C)C2(C)C)C(O)C(OC2OC(CO)C(O)C(OC3OC(CO)C(O)C(OC4OC(COC5OC(CO)C(O)C(O)C5O)C(O)C(O)C4O)C3O)C2O)C1O (centres undefined)
inactive: max response [1] -1.92% | outcome [2] | max response [3] 2.14% | outcome [4] | outcome [5] | outcome [6] inactive [at 9.27 µM]

OCC1=CC[C@@H]2C=CO[C@@H](O[C@@H]3O[C@H](CO)[C@@H](O)[C@H](O)[C@H]3O)[C@H]12
inactive: outcome [1] | outcome [2] | max response [3] -13.7% | outcome [4] | max response [5] -0.173% | Potency [6]

C[C@@H]1C(=O)O[C@H]2CC34[C@H]5C[C@@H](C(C)(C)C)C36[C@@H](OC(=O)[C@@H]6O)O[C@@]4(C(=O)O5)[C@]21O (some centres undefined)
inactive: max response [1] 3.21% | outcome [2] | max response [3] -17.8% | max response [4] -3.91% | max response [5] 1.08% | Potency [6]

OC1COC(OCC2OC(OCCc3ccccc3)C(O)C(O)C2O)C(O)C1O (centres undefined)
inactive: outcome [1] | outcome [2] | max response [3] -7.45% | outcome [4] | outcome [5] | Potency [6]

C[C@@H]1O[C@@H](O[C@H]2[C@H](OC(=O)C34CCC5(C)C(=CCC6C7(C)CC(O)C(O[C@@H]8O[C@H](C(=O)O)[C@@H](O)[C@H](O)[C@H]8O)C(C)(C(=O)O)C7CCC65C)C3CC(C)(C)CC4O)O[C@H](C)[C@@H](O)[C@@H]2O)[C@H](O)[C@@H](O[C@@H]2OC[C@](O)(CO)[C@H]2O[C@@H]2O[C@H](CO)[C@@H](O)[C@H](O)[C@H]2O)[C@H]1O (some centres undefined)
inactive: max response [1] -4.39% | outcome [2] | max response [3] -8.41% | outcome [4] | outcome [5] | outcome [6] inactive [at 9.27 µM]
